Several values for one entry are separate records, joined by “and”; a condition that tells them apart may be missing. Equal entries are not always repeated. Records with an inconclusive call do not appear. A call without a number means that no potency is given here. Where a structure was tested more than once in an assay, its records may differ in their call. Activity calls are given as the source filed them. Calls follow the shape of the dose curve; as a rule, active = well fitted activation curve with a large enough effect in the repeat runs; inconclusive = weak or mixed curves; inactive = flat fitted curve, though single readings scatter.
Potency is read from the fitted curve at half-maximal effect.

A short description of this assay: A CellTox Green Cytotoxicity Assay to monitor cytotoxicity in HepG2 cells - 16 hour (AID 1224876). Also: nearly all actives have a fitted effect of over 45% in size. Conditions: CellTox Green fluorescence; series mostly up to 76.8 µM. From the text:
National Center for Advancing Translational Sciences [NCATS]
NIH Chemical Genomics Center [NCGC]
U.S. Environmental Protection Agency [EPA]
National Institutes of Environmental Health Sciences [NIEHS]
National Toxicology Program [NTP]
Cell-based models are critical for drug discovery. Determining the natural cytotoxic effects resulting from test compounds is an essential research activity. A CellTox Green Cytotoxicity Assay to monitor cytotoxicity in real time of continues cell culture during 40 hours of the compound treatment was used to screen Tox21 10K library compounds in HepG2 cells. CellTox Green Cytotoxicity Assay is a nonlytic, homogeneous, biofluorescent method to measure cytotoxicity in cell culture after experimental manipulation. The assay system uses a proprietary asymmetric cyanine dye that is excluded from viable cells but preferentially stains the dead cell's DNA. […] Viable cells produce no appreciable increases in fluorescence. Therefore, the fluorescence signal produced by the binding interaction with dead cell DNA is proportional to cytotoxicity.
The mixture of HepG2 cell suspension and reagents were dispensed at 600cells/6 ul/well in 1536-well tissue culture treated black solid bottom plates using a Multidrop dispenser. After the assay plates were incubated at a 37 C/5% CO2 incubator for 5 hours, 23 nL of compounds dissolved in DMSO, positive and negative controls was transferred to the assay plate by a pintool work station. The plates were incubated at 37 C for 40 hours. The fluorescence intensity were measured at 0h, 8h, 16h, 24h, 32h and 40h time points using ViewLux plate reader during compound treatment.
`CC(C#N)CCC#N` (stereo not given): the Potency entry is “inactive”.

With `Nc1ccc(Oc2ccc(N)cc2)cc1`, the Potency entry was “inactive”. Next, `CCC[N+](=O)[O-]`: “inactive”; `CC(C)OC(=O)Nc1cccc(Cl)c1`: “inactive”; `CC(C)OC(=O)Nc1ccccc1`: “inactive”. To `CNC(=O)Oc1ccccc1OC(C)C` belongs “inactive”; to `C[C@]12CC[C@H]3[C@@H](CC[C@@]45O[C@@H]4C(O)=C(C#N)C[C@]35C)[C@@H]1CC[C@@H]2O`, “inactive”; to `CCCCOC(=O)c1ccccc1C(=O)OCCCC`, “inactive”. On to `CC(C)C#N`, for which the Potency entry was “inactive”. Regarding `Cc1cccc([N+](=O)[O-])c1`, the Potency entry was “inactive”. Next, `CCOP(=S)(OCC)SCCSCC`: “inactive”; `CCc1cccc(C)c1N(C(=O)CCl)C(C)COC` (stereo not given): “inactive”. As to `CC1OC(C)OC(C)O1` (stereo not given), the Potency result is “inactive”. Regarding `Clc1cccc(Cl)c1Cl`, the Potency entry is “inactive”. To `C1CN2CCN1CC2` belongs “inactive and 21.9 µM (active)”; to `CCC[CH2][Sn]([Cl])([Cl])[Cl]`, “inactive”. Next, `CCCCCCCCCl`: “inactive”; `O=S(=O)(c1ccc(Cl)cc1)c1cc(Cl)c(Cl)cc1Cl`: “inactive”; `CCCCN(CC)C(=O)SCCC`: “inactive”. For `C#CC(C)(C)NC(=O)c1cc(Cl)cc(Cl)c1`, the Potency result is “inactive”. Consider `c1ccc(OP(Oc2ccccc2)Oc2ccccc2)cc1`, for which the Potency result is “inactive”. Next, `C=CC(N)=O`: “inactive”. To `CCOC(=O)c1ccccc1C(=O)OCC` belongs “inactive”; to `C=C(C)CCl`, “inactive”.

As for `COC(=O)NC(=S)Nc1ccccc1NC(=S)NC(=O)OC`, the Potency entry was “inactive”. Next, `CCOP(OCC)OCC`: “inactive”.

`[O-][Cl+2]([O-])O`: the Potency result was “inactive”. Next, `c1ccc2c(c1)Oc1ccccc1O2`: “inactive”; `CCNc1nc(NC(C)C)nc(SC)n1`: “inactive”; `O=c1[nH]c2ccccc2c(=O)o1`: “inactive”.

Consider `Nc1ccccc1C(=O)O`, for which the Potency entry was “inactive”. On to `CC(C)(C)OOC(=O)c1ccccc1`, for which the Potency entry was “inactive”. Next, `O=c1ccc(=O)[nH][nH]1`: “inactive”; `O=C(O)c1ccccn1`: “inactive”; `CN(C)CCO`: “inactive”.

Turning to `CCCN(CCC)c1c([N+](=O)[O-])cc(C(F)(F)F)cc1[N+](=O)[O-]`, the Potency result was “inactive”. To `OCCN(CCO)CCO` belongs “inactive”; to `O=Cc1cccc(Oc2ccccc2)c1`, “inactive”; to `CC(C)C1(C)N=C(c2nc3ccccc3cc2C(=O)O)NC1=O` (stereo not given), “inactive”. Regarding `CC(=O)C=C(C)C`, the Potency result is “inactive”.

Source of the values: PubChem BioAssay (Tox21).
